# Screening data from PubChem BioAssay.
# An excerpt weighted towards active compounds, which were near 4.5% of everything screened.
# PfHsp40 yeast: rescue of PfHsp40-mediated yeast toxicity. S. cerevisiae expressing PfHsp40, growth rescue, ATP luminescence. growth rescue, % at 12.5 µM. actives 0.68% (n = 340,000); in the data active = growth rescue above about 28%, passing the limit was not always enough;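 also: yeast W303a lacking pdr1 and pdr3 grown in galactose medium; growth measured after three days at 30 °C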
# PrP 5UTR inh: inhibition of PrP 5' UTR reporter expression | cell-based PrP 5' UTR mRNA reporter, plate reader | inhibition, % (test concentration not listed) | actives 0.35% (n = 340,000); in the data active = inhibition above about 52%; also: 0 = median of the neutral control wells
# GDH-TPI counter: inhibits GDH-TPI coupling enzymes, artifact for Mtb FBA screen; GDH-TPI coupled enzyme counterscreen, NADH absorbance; inhibition, % at 4.8 µM; actives 1.2% (n = 360,000); in the data active = inhibition above about 30%;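 also: 0% = DMSO wells and 100% = wells lacking the enzyme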
# PrPC TRFRET: reduces human prion protein on the cell surface. P04156. cell surface PrPC, TR-FRET read-out. inhibition, % at 13.8 µM. actives 0.43% (n = 370,000). AID 720596; in the data active = inhibition above about 24%; also: 0% = median of the test wells and 100% = reference compound wells
# Mtb FBA inh: inhibits M. tuberculosis FBA enzyme. inhibition, % at 1 µM. actives 2.3% (n = 360,000). purified M. tuberculosis FBA, fluorescence read-out; in the data active = inhibition above about 27%;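 also: 0% = vehicle and 100% = reference inhibitor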
# Target sequence (P9WQA3 whole entry, looked up): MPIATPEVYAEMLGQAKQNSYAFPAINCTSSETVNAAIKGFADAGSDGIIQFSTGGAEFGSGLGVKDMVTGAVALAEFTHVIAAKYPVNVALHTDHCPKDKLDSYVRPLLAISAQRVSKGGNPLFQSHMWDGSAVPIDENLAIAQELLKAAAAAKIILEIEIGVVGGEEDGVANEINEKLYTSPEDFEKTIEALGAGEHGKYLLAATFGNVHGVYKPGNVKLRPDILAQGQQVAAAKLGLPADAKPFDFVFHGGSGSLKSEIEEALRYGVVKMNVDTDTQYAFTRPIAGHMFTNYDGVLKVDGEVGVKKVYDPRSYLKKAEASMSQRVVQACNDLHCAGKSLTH
# BJeLR lethal: kills HRASV12-expressing BJeLR cells | AID 1554 | BJeLR (HRASV12) viability, CellTiter-Glo ATP luminescence, 48 h | actives 0.17% (n = 300,000) | inhibition, % (no concentration beside the values); in the data active = inhibition above about 50%
# Numbers without * were called inactive; x = no result shown; + = active, no number.
SMILES,PfHsp40 yeast,PrP 5UTR inh,GDH-TPI counter,PrPC TRFRET,Mtb FBA inh,BJeLR lethal
NS(=O)(=O)c1ccc(NC(=O)COC(=O)CCCN2C(=O)c3cccc4cccc(c34)C2=O)cc1,0.5,-33.4,21.1,-18.5,17.4,x
O=S(=O)(Oc1ccc(Cl)cc1)c1cccc2cccnc12,x,x,1.5,2.4,2.1,-4.8
O=C1C(Nc2ccccc2)=C/C(=N/S(=O)(=O)c2cccs2)c2ccccc21,265.6*,-73.2,13.8,x,-4.2,-12.7
Cc1ccccc1CN1[C@@H](C)[C@H](c2ccccc2)Oc2cccc(N3CCCC(C)C3)c2S1(=O)=O (some centres undefined),x,x,x,7.0,x,x
CCn1c(=O)c(CCC(=O)N2CCN(c3ccccn3)CC2)c(C)c2c(C)nn(-c3ccccc3)c21,44.7*,-14.3,-2.6,7.8,1.7,-12.7
COc1ccc(Cl)cc1NC(=O)C(OC)c1ccccc1 (centres undefined),-0.1,-30.4,12.2,-3.5,0.2,3.6
Cc1ccccc1C(=O)NC(=S)Nc1sc2c(c1C#N)CCCC2,71.5*,-4.3,6.8,1.8,3.5,-5.1
CCN(CC(=O)Nc1ccc(C(=O)OC)cc1)C1CCCCC1,-0.9,-21.2,-5.3,-0.4,-0.6,4.7
O=C1C(Cl)=C(Nc2ccccc2O)C(=O)N1CCc1ccccc1,141.8*,-30.9,0.4,-6.6,-3.3,5.6
COc1ccc2nc(-c3ccc(Cl)cc3)cc(C(=O)O)c2c1,0.8,-30.3,13.0,-3.0,+,1.2
COC(=O)[C@]12C[C@H](CC(=O)NCC3CCCCC3)C(=O)N(Cc3ccco3)C1=C[C@H](COCc1ccccc1)O[C@@H]2C,x,x,x,-4.8,x,x
CCCCCCCn1c(=O)c(C(=O)OC)c(N)c2ccccc21,245.0*,-19.5,0.0,-4.2,7.6,-1.2
COc1ccc(S[C@]2(C(=O)NCCCN(C)C)CC(=O)N[C@@H]2c2ccc(OC)cc2)cc1,x,x,x,1.3,x,x
CCOC(=O)C(CC)/C(C)=N\NC(=O)c1ccccc1O (centres undefined),109.7*,19.9,13.6,-6.2,2.2,-5.7
CS(=O)(=O)N[C@@H]1C[C@@H]2O[C@H](CO)CC[C@@H]2O[C@@H]1CCc1ccc(/C=C/c2ccccc2)cc1,x,x,x,6.1,x,x
Cc1nc2sc(-c3ccccc3)cc2c(=O)n1N,-2.6,x,46.8*,0.6,-0.2,26.6
CCC(C)C(NS(=O)(=O)c1ccc(C)cc1)C(=O)Oc1ccc2c3c(c(=O)oc2c1)CCC3 (centres undefined),1.0,-13.2,4.0,0.1,36.8*,2.0
O=C(C(=O)c1cc(Br)ccc1O)c1cc(Br)ccc1O,111.8*,-25.5,12.4,6.4,-2.5,x
S=C(NCCCN1CCOCC1)Nc1cccc(-c2nnc3n2CCCCC3)c1,-1.5,-14.3,5.8,-1.8,4.7,-1.7
CCCCn1c(=O)[nH]c(=O)c2c1nc(-c1ccc(OCC)cc1)n2CC,-1.2,-5.9,3.0,0.2,9.4,-11.2
CC1CN(C(=O)/C=C/c2ccc3c(c2)OCO3)CC(C)O1 (centres undefined),0.0,-9.4,34.8*,-11.8,9.3,-17.6
COc1ccccc1-c1c(C)oc2c(CN3CCN(CCO)CC3)c(O)ccc2c1=O,0.0,-13.7,14.1,-1.9,175.8*,-6.5
COc1cccc(-c2nnc(-c3ccc(C)o3)o2)c1,2.3,-26.5,0.9,5.2,178.7*,-4.4
N=C1c2c(cc(=O)n3c2[nH]c2ccccc23)CN1CCN1CCOCC1,0.6,-26.8,12.2,-3.2,+,1.5
COc1ccccc1C(NC(=O)C1CCN(CCOc2ccc(Cl)cc2Cl)CC1)c1ccccn1 (centres undefined),x,x,-8.8,-13.9,-3.0,x
SMILES,PfHsp40 yeast,PrP 5UTR inh,GDH-TPI counter,PrPC TRFRET,Mtb FBA inh,BJeLR lethal
COCCn1c(SCC(=O)N2CCCC2)nnc1-c1ccoc1C,-0.5,-16.8,-8.1,-1.7,129.7*,-1.9
COc1ccc(/C=C\C(=O)NCC(=O)N/N=C/c2ccc(O)cc2O)cc1,-0.3,x,67.5*,-2.9,5.5,0.0
Cc1ccc(/C=C(\C#N)C(=O)NC(C)C)o1,-0.1,-17.7,64.6*,-6.0,1.2,-16.8
Cc1cc(Br)cc2c1NC(=O)C2(O)CC(=O)c1ccco1 (centres undefined),-0.4,-21.9,-1.6,3.9,-1.7,-4.4
COC(=O)Cc1c(C)c2ccc(OCC(=O)NC3CCS(=O)(=O)C3)cc2oc1=O (centres undefined),-0.3,-4.6,7.0,-2.5,140.2*,-2.8
CCOC(=O)c1ccc(N2C(=O)CC(C)(CC)CC2=O)cc1,0.3,-17.4,10.2,6.6,-0.1,-4.3
O=C(O)c1ccc(/C=N/NC(=O)c2cc3ccccc3cc2O)cc1,1.5,-25.2,40.6*,-7.7,-7.8,x
Cc1ccc(S(=O)(=O)NC(C(=O)Oc2ccc3c(C(F)(F)F)cc(=O)oc3c2)c2ccccc2)cc1 (centres undefined),-1.0,-26.1,-1.1,0.5,3.3,10.6
C=CC(=O)Nc1cccc(Oc2ccnc3[nH]ccc23)c1,1.2,-1.5,2.2,x,180.0*,x
CCC[C@H]1[C@@H](OC(=O)NCc2ccc(C)cc2)CC[C@@]23CCCN2C(=O)CCC[C@@H]13,x,x,x,-1.3,x,x
CCOC(=O)c1cnc2ccc(C(=O)OC)cc2c1NCCCN1CCOCC1,-0.1,-9.9,53.1*,-1.9,19.1,1.0
CC(C)(C)c1ccc(-c2nnc(SCC(=O)Nc3ccc4cn[nH]c4c3)n2-c2ccc(Cl)cc2)cc1,x,x,x,5.0,x,x
Cc1cc(=O)oc2cc(OCC(=O)NCc3cccnc3)ccc12,0.9,-9.7,-5.8,3.8,17.2,-1.7
COc1ccc(S(=O)(=O)N(C)c2nc3ccccc3n3c(CC(C)C)nnc23)cc1,-0.4,5.5,11.8,3.7,56.0*,1.1
Clc1ccccc1C(c1ccccc1)(c1ccccc1)n1ccnc1,172.6*,-42.7,5.3,16.0,-2.3,1.4
S=c1[nH]ncn1/N=C/c1cccc(Oc2ccccc2)c1,106.2*,-2.3,8.9,-5.1,-3.4,0.4
CCN(CC)CCCNC(=O)c1oc(=O)c2ccccc2c1-c1ccc(C)cc1,x,x,x,-1.1,x,x
Cc1cccn2c(=O)c3cc(C(=O)NCC4CCCO4)c(=N)n(C4CCCCC4)c3nc12 (centres undefined),1.9,-10.7,6.7,-25.2,+,7.4
Cc1nn(CC(C)C)c(Cl)c1C(=O)N(C)CC(=O)Nc1c(Cl)cccc1Cl,-0.3,-11.0,1.1,7.8,7.2,-14.1
C/C(=N/NC(=O)c1cccnc1)c1cccc(O)c1,x,x,x,-4.1,x,x
COC(=O)c1ccccc1NC(=O)/C=C/c1cc(OC)c(OC)c(OC)c1,0.6,-30.8,36.2*,-2.8,3.1,-0.7
O=C(COc1ccc2c(-c3ccccc3)cc(=O)oc2c1)NCC(O)c1ccccc1 (centres undefined),-1.3,-2.8,4.9,-2.1,0.0,9.1
COc1cc(/C=C/C(=O)Nc2ccc(S(=O)(=O)Nc3onc(C)c3C)cc2)cc(OC)c1OC,0.2,-13.5,39.1*,-6.3,-0.4,x
O=C(COc1ccc([N+](=O)[O-])cc1)Nc1ccc(C(=O)NCc2cccnc2)cc1,0.8,-13.4,17.1,-0.5,1.6,62.9*
O=C(NCc1cccs1)C1CCCN(S(=O)(=O)c2ccccc2)C1 (centres undefined),x,x,x,-2.5,x,x
NC(=N\N=Cc1ccccc1)/C(N)=N/N=Cc1ccccc1,x,x,23.9,-12.3,-0.9,x
